The whole screen tested about 390,000 compounds, of which about 17,000 (4.4%) were called active. Another 8% or so got no clear call; they are omitted. Calls come from the whole dose curve; as a rule, active = well fitted inhibition curve with a large enough effect; inconclusive = small, poorly fitted or top-dose-only effect; inactive = no such curve, though single readings can be large or run the other way. The sample as a whole holds a higher share of actives than the screen did.
Each compound was assayed against Lysine-specific demethylase 4A (Homo sapiens) (UniProt O75164) (assay: qHTS Assay for Inhibitors of JMJD2A-Tudor Domain). Settings: AlphaScreen JMJD2A-Tudor / H3K4me3 peptide binding; series mostly up to 114 µM; activity change, negative = inhibition: at the top concentration.
Source text: JMJD2A is a jumonji-domain-containing lysine demethylase that uses Fe(II) together with 2-OG to effect oxidative demethylation of histones. Methylation is one of many […] modification that affect epigenetic transcription. […] It is proposed that the functions of JmjD2A binding to the histones, is to maintain marks after they are installed and to spread the modifications by […], establishing a self-propagating cycle for rapid methylation over a large area of chromatin. […] Thus, small molecule targeting of the JMJD2A-tudor domain interaction with its target methylhistone mark is expected to enable sophisticated experiments probing the fine regulatory pathways leading to selective demethylation of a given methyllysine locus based on the methylation state of adjacent histone marks. A quantitative high throughput AlphaScreen has been developed to identify small molecule inhibitors based on a protocol published by NCGC and SGC [4].
Although AlphaScreen has significant advantages with its utility in a variety of epigenetic target assays, the primary screening data provided in this deposition should be used with caution due to the prevalence of screening artifacts. The top compound concentration tested was high (>100uM) in this assay, which increases number of actives and potential artifacts. An AlphaScreen counterscreen is highly recommended to be run against any putative actives to eliminate non-specific artifacts. Alternatively, one can use other AlphaScreen assays in PubChem to filter out promiscuous hits.
[1] Lee, J. et al. Distinct binding modes specify the recognition of methylated histone H3K4 and H4K20 by JMJD2A-tudor. Nat Struct Mol Biol. 15(1); 109-11. 2008. PMID: 18084306
[2] Yasgar, et al. Compound Management for Quantitative High-Throughput Screening. JALA. 2008 Apr;13(2):79-89. PMID: 18496600
[3] Inglese, et al. Quantitative high-throughput screening: a titration-based approach that efficiently identifies biological activities in large chemical libraries. Proc Natl Acad Sci. 1;103(31):11473-8. 2006. PMID: 16864780
[4] Quinn et al. A homogeneous method for investigation of methyl-dependent protein-protein interactions in epigenetics. Nucleic Acids Res., 38(2):e11. 2010. PMID: […]
[5] Baell,Holloway. New substructure filters for removal of pan assay interference compounds (PAINS) from screening libraries and for their exclusion in bioassays. J Med Chem. 53(7):2719-40. 2010. PMID: 20131845
NIH Molecular Libraries Probe Production Network [MLPCN]
NIH Chemical Genomics Center [NCGC]
Structural Genomics Consortium (SGC)
To each well of a 1,536w plate, 2ul of JMJD2A-Tudor (final 100nM) and 1ul biotinylated histone peptide methylated at Lys4 [b-H3(1-18)K4me3] (final 50nM) were added in 1x PBS buffer, pH 7.4, containing 0.01% Tween-20, using a nanoliter dispenser. Formation of a protein-peptide complex proceeded at room temperature for 30 min. A Kalypsys pin-tool transferred 23nl of library compound solution in DMSO to each well. Following a 30 min incubation of the protein-peptide complex with compounds at room temperature, a mixture of 40 µg/mL each streptavidin-coated donor and nickel chelate acceptor AlphaScreen beads (final 10 µg/mL) was added in a 1ul dispense for a final volume of 4ul, followed by a brief centrifugation (1000 rpm, 1 min). Plates were incubated protected from the light for 20 min at room temperature. Microplates were then read on an EnVision multilabel plate reader using the 1,536 plate HTS AlphaScreen aperture (excitation time 80 ms, measurement time 240 ms).
% is set by controls: 0 for no effect and ±100 for the full control effect; potency is the fitted concentration of half-maximal effect.
Note: nearly all actives have a fitted effect of over 50% in size.

Chain of Lysine-specific demethylase 4A (Homo sapiens) (O75164 whole entry, looked up, the tested form may be a part): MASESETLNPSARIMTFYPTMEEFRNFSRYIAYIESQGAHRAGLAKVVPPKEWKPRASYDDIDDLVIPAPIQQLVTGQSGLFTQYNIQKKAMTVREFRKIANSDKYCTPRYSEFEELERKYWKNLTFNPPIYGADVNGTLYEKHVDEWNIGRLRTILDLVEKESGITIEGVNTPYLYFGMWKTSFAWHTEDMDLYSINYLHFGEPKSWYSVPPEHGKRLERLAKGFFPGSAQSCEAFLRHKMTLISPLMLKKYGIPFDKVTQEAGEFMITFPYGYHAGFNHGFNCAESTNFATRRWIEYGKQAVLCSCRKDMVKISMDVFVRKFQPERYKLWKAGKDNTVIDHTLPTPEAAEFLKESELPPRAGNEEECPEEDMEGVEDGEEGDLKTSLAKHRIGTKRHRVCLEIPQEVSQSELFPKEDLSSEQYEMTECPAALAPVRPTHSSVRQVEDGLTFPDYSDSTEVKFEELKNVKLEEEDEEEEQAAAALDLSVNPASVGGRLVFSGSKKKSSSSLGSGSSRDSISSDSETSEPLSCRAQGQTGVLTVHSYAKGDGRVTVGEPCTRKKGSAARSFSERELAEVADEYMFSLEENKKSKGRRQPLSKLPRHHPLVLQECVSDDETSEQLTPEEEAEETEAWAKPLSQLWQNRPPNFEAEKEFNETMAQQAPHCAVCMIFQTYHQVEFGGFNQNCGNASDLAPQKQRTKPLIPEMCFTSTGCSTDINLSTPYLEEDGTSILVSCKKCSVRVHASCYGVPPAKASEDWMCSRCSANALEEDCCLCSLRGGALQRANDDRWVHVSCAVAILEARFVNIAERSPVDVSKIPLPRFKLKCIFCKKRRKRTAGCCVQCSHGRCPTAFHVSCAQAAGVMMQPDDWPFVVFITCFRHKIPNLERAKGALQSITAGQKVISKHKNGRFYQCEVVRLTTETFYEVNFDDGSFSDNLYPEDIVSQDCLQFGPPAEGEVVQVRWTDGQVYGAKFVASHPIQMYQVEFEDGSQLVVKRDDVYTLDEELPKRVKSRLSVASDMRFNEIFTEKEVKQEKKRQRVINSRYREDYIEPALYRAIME

Activity change, negative = inhibition, inactive:
Cc1ccc2c(c1)C(c1ccccc1)N(C(=O)c1ccc(F)cc1)CC(=O)N2 (stereo not drawn) -0.699%
CCOc1ccccc1CNC(=O)Nc1cn(CC(C)C)c(=O)c2ccccc12 -14.9%
CCOc1cccc(/C(O)=C2/C(=O)C(=O)N(CCOC)C2c2ccncc2)c1 (stereo not drawn) -15.7%
C=CCC(Nc1ccccc1)c1cccc(OC)c1OC (stereo not drawn) 28.4%
COc1ccccc1OCCOc1ccc(/C=C2\C(=N)N3N=C(C)SC3=NC2=O)cc1 -14.5%
CCc1ccccc1N1C(=O)C2C3CC(=O)C(c4ccccc43)C2C1=O (stereo not drawn) -9.28%
O=C(Cc1ccccc1)N/N=C/c1ccc(Cl)cc1Cl -6.47%
COc1ccc(Cl)cc1C(=O)Nc1ccc(N(C)C(C)=O)cc1 -14.2%
Cc1cc(C)cc(NC(=O)Cn2c(=O)c3ccccc3n3nncc23)c1 -25.2%
Cc1ccc(S(=O)(=O)NC2CCCCCC2)cc1 0%
Cc1ccc(CN2C(=O)N/C(=C/c3cc(C)n(-c4ccccn4)c3C)C2=O)cc1 -23%
COc1ccc(CCNC(=O)Cn2c(=O)cc(C(F)(F)F)c3c(C)nn(C)c32)c(OC)c1 -5.33%
CNc1nnc(-c2ccco2)s1 -1.99%
O=C1CCCc2cc(S(=O)(=O)N3CCCC(C(=O)NCc4ccccc4)C3)ccc2N1 (stereo not drawn) -0.647%
NS(=O)(=O)c1ccc2nc(NC(=O)COc3ccccc3)sc2c1 -23.4%
COc1ccc(C(=O)NC(C)CCc2ccccc2)c(OC)c1 (stereo not drawn) 7.51%
COc1cccc(CNCCSc2nnnn2C)c1OCc1ccccc1Cl -2.24%
Cc1c(-c2nsc(NC(=O)c3cccc(Cl)c3)n2)nnn1-c1ccccc1C(F)(F)F -7.14%
COc1cccc2c1cc1c(=O)n(CC(=O)N3CCN(c4ccccc4)CC3)nc(C)n12 -14.5%
CNc1nc(=O)n(C2CCCO2)cc1C (stereo not drawn) -6.25%
CCC(Sc1nc2n[nH]c(C)c2c(=N)n1-c1ccccc1Cl)C(=O)N(CC)CC (stereo not drawn) -4.81%
Cn1c(=O)c2c(ncn2CC(=O)Nc2cccc(C(F)(F)F)c2)n(C)c1=O -7.84%
COc1ccccc1CNCc1cccs1 -8.7%
O=C(CC1Oc2ccc(Cl)cc2NC1=O)NCc1ccccc1 (stereo not drawn) -14.2%
Cn1c(=O)c2c(SCC(=O)NCC3CCCO3)nc(-c3ccccc3F)nc2n(C)c1=O (stereo not drawn) -10.4%
COc1ccccc1-n1ccnc1SCC(=O)NC(C)(C)C -6.01%
COc1ccc(CC(=O)Nc2ccccc2NC(=O)c2ccco2)cc1OC 6.04%
COC(=O)c1ccc(/C=N/OCC(=O)Nc2cc(F)ccc2F)cc1 -15.9%
COc1cccc(CNC(=O)Cc2csc3nc(-c4ccccc4)cn23)c1 -22.7%
CCOC(=O)N1CCc2c(sc3c2C(=O)NC(c2ccccc2F)N3)C1 (stereo not drawn) -10.7%
O=c1/c(=C/c2ccc(CNS(=O)(=O)c3ccccc3)o2)sc2n1CCN=2 -24.9%
O=c1n(Cc2cccc(C(F)(F)F)c2)c2ccccc2c2nc(-c3ccccc3)nn12 -7.28%
COc1cc(/C=N\NC(=O)C2C(=O)NCC2c2ccccc2)cc(OC)c1O (stereo not drawn) -6.9%
COc1ccc(C(C(=O)NC(C)(C)C)N(Cc2ccc(F)cc2)C(=O)CCC(=O)Nc2cc(C)on2)cc1 (stereo not drawn) -19.1%
CCOC(=O)c1ccc(NC(=O)Cn2c(=O)cc(C)c3c(C)nn(-c4cccc(F)c4)c32)cc1 -6.67%
CC(=O)c1ccc(NC(=O)c2nc(-c3ccc(C)cc3)n3c2CCCCC3)cc1 -23.4%
COc1ccc(-c2cc(C(=O)NC(C(=O)O)C(C)C)c(C)o2)cc1OC (stereo not drawn) -11.8%
O=C(O)c1ccc(Cn2c(SCc3ccc(F)cc3)nc3ccncc32)cc1 7.64%
COc1ccc(C(=O)Nc2cccc(C(=O)OCc3cc(=O)n4c5c(sc4n3)CCCC5)c2)cc1 -28.5%
Fc1ccccc1Oc1ncnc2c1oc1ccccc12 7%
Cc1ccc(C(C)C)cc1OCC(=O)Nc1ccccc1N1CCCC1 -30.4%
N#Cc1nc(NCc2ccc(Cl)c(Cl)c2)c2ncn(CCCO)c2n1 -21.3%

Potency, active:
Cc1ccc(C(=O)O)cc1-c1ccc(/C=C2\SC(=O)N(CC(=O)Nc3ccc4c(c3)OCO4)C2=O)o1 35.5 µM
O=c1ccc2c(-c3ccccc3S(=O)(=O)O)c3ccc(O)c(O)c3oc-2c1O 0.708 µM
S=C(NNC(=S)NC1CC2C=CC1C2)NC1CC2C=CC1C2 (stereo not drawn) 3.16 µM
CSC1=N/C(=C\C=C\c2cccs2)C(=O)S1 12.6 µM
CCOC(=O)c1cnc2c(C)cc(C)cc2c1Nc1ccc(N2CCOCC2)cc1 35.5 µM
CSc1ccc(/C=N/N2CCN(Cc3ccccc3Cl)CC2)cc1 25.1 µM
CN(C)[C@@H]1C(=O)C(C(N)=O)=C(O)[C@@]2(O)C(=O)C3=C(O)c4c(O)ccc(Cl)c4[C@@H](O)[C@H]3C[C@@H]12 25.1 µM
CCOc1ccc(NCCC(=O)c2ccc3c(c2)OCO3)cc1 39.8 µM
CCC(C)(C)NC(=O)C(c1cccc(OC)c1OC)N(CC(C)C)C(=O)CCC(=O)Nc1cc(C)on1 (stereo not drawn) 11.2 µM
Cc1ccccc1-c1n[nH]c(=S)n1C 7.08 µM
O=C(NCc1ccccn1)[C@]1(C(F)(F)F)C[C@H](CCc2ccccc2)CCCO1 39.8 µM

Reference: PubChem BioAssay AID504339 (National Center for Advancing Translational Sciences (NCATS), 2011)
